Experimental data taken from the supplement of paper PMC4100887.
± gives the standard deviation of the averaged measurements.

What was measured:
IMR-90 = test: relative cell viability (ATPlite) vs untreated control (fraction); higher = less toxic; details: 1 µM; 72 h
K562 [1] = test: as above; details: 1 µM; 72 h
K562 [2] = test: relative cell viability (ATPlite) vs untreated control, with imatinib (fraction); higher = less toxic; details: 1 µM; 72 h; imatinib 0.125 µM

O=C1NC(=O)c2c1c1c3ccccc3n3c1c1c2c2ccccc2n1[C@H]1CC[C@@H]3O1 showed a relative cell viability (IMR-90) of 1.04 ± 0.092, a relative cell viability (K562 [1]) of 0.872 ± 0.058 and a relative cell viability (K562 [2]) of 0.797 ± 0.069.

For O=[N+]([O-])/C=C/c1ccc2c(c1)OCO2 [Syk Inhibitor III], the relative cell viability (IMR-90) was 0.932 ± 0.087, the relative cell viability (K562 [1]) was 0.819 ± 0.063 and the relative cell viability (K562 [2]) was 0.753 ± 0.033.

Compound NC(=NN=Cc1ccc(-c2cccc([N+](=O)[O-])c2)o1)N[N+](=O)[O-] [ERK Inhibitor III] has a relative cell viability (IMR-90) of 1.01 ± 0.12, a relative cell viability (K562 [1]) of 0.937 ± 0.079 and a relative cell viability (K562 [2]) of 0.775 ± 0.053.

For CC(C)(C)c1cc(C=C(C#N)C#N)cc(Br)c1O, the relative cell viability (IMR-90) was 0.962 ± 0.047, the relative cell viability (K562 [1]) was 1 ± 0.12 and the relative cell viability (K562 [2]) was 0.847 ± 0.017.

In the case of COc1ccc2c(c1)/C(=C/c1cnc[nH]1)C(=O)N2, the relative cell viability (IMR-90) is reported as 1.31 ± 0.26, the relative cell viability (K562 [1]) is reported as 0.907 ± 0.17 and the relative cell viability (K562 [2]) is reported as 0.881 ± 0.08.

Compound COC(=O)[C@]1(O)C[C@@H]2O[C@@]1(C)n1c3ccccc3c3c4c(c5c6ccccc6n2c5c31)C(=O)NC4 [K-252a, Nocardiopsis sp.] has a relative cell viability (IMR-90) of 0.668 ± 0.06, a relative cell viability (K562 [1]) of 0.305 ± 0.26 and a relative cell viability (K562 [2]) of 0.363 ± 0.26.

Work on O=S(=O)(c1c(O)c(Cl)cc(Cl)c1Cl)c1c(O)c(Cl)cc(Cl)c1Cl [p38 MAP Kinase Inhibitor IV] yielded a relative cell viability (IMR-90) of 0.988 ± 0.073, a relative cell viability (K562 [1]) of 0.813 ± 0.076 and a relative cell viability (K562 [2]) of 0.762 ± 0.026.
